Sampled rows, rich in hits. Any-hit rate of the full collection: about 17%.
DT40 TDP1 no CPT: qHTS for Inhibitors of human tyrosyl-DNA phosphodiesterase 1 (TDP1): qHTS in cells in absence of CPT; DT40 Tdp1-/- hTDP1 cells, no CPT, ATP luminescence, 48 h; Potency, µM (top dose mostly 46.2 µM), inactives show at the top dose activity change, negative = growth inhibition, actives largely listed as inhibitors; 15% of 420,000 active; further: on the % scale 0 is the no-effect control and ±100 the full control effect; nearly all actives have a fitted effect of over 55% in size
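Cells were dispensed at 400 per well, compounds added by pin tool, plates incubated ≥48 hr at 37 °C, then CellTiter-Glo added for 30 min at room temperature before luminescence reading. Line: DT40 Tdp1-/- complemented with hTDP1; camptothecin omitted.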
DT40 TDP1 CPT: qHTS for Inhibitors of human tyrosyl-DNA phosphodiesterase 1 (TDP1): qHTS in cells in presence of CPT. 12% of 420,000 active. Potency, µM (titrated, usually from 46.2 µM), inactives show at the top dose activity change, negative = growth inhibition, actives largely listed as inhibitors. chicken DT40 Tdp1-/-;hTDP1 cells + 20 nM CPT, ATP luminescence, 48 h; further: on the % scale 0 is the no-effect control and ±100 the full control effect; nearly all actives have a fitted effect of over 55% in size
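Chicken DT40 Tdp1-/- cells stably complemented with human TDP1 were seeded at 400 cells/well in medium containing 20 nM camptothecin, exposed to pin-transferred compounds, and grown at 37 °C for at least 48 hr. Viability was read as ATP luminescence.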
TDP1 block: qHTS Assay for Inhibitors of Tyrosyl-DNA Phosphodiesterase (TDP1); Potency, µM (doses to about 130 µM), for the others: top-dose activity change, negative = inhibition, most hits filed as inhibitors; AID 485290, 2010; recombinant TDP1, AlphaScreen DNA substrate cleavage; Tyrosyl-DNA phosphodiesterase 1 (Homo sapiens), Q9NUW8; 0.28% of 350,000 active; further: on the % scale 0 is the no-effect control and ±100 the full control effect; nearly all actives have a fitted effect of over 40% in size
Target sequence (Q9NUW8 whole entry, looked up): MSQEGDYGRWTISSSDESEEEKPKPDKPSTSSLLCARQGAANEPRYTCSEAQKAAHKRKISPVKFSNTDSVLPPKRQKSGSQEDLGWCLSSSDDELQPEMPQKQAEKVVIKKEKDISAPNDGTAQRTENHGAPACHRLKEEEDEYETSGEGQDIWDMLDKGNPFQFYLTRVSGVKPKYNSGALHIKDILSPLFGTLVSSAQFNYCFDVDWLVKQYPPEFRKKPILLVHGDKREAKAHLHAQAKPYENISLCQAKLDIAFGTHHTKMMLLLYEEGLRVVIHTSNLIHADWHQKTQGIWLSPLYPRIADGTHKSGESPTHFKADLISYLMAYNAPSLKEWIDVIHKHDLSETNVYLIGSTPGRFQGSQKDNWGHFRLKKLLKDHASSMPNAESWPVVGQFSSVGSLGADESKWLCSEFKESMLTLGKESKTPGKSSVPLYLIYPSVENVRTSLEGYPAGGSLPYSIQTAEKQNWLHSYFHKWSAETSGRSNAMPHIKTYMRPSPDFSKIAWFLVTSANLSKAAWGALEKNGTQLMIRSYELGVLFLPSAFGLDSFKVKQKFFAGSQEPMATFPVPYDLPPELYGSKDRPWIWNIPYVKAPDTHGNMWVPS
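Enzyme-compound mixtures sat 15 min at room temperature, followed by a 5 min reaction with 15 nM final substrate and 10 min with AlphaScreen beads. Recombinant human Tdp1 was used at 1 nM final.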
ClpP mod: qHTS Assay for Activators of ClpP; 1.9% of 340,000 active; ATP-dependent Clp protease proteolytic subunit (Bacillus subtilis (strain 168)), P80244; purified B. subtilis ClpP, FRET peptide cleavage, 20 min; Potency, µM (series often up to 57.5 µM), for the others: at the highest dose activity change, negative = active; AID 651965, 2013; active means well fitted falling curve with a large enough effect; inconclusive means small, poorly fitted or top-dose-only effect; inactive means no such curve, though single readings can be large or run the other way; further: the source files actives as falling curves though it sought activators and does not explain the sign; nearly all actives have a fitted effect of over 65% in size
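ClpP 10 microg/mL final, pH 8 Tris/KCl buffer with BSA, glycerol, Tween-20; compound pinned in; FRET-FV substrate; RT 20 min; Ex320/Em430; ΔFRET vs ADEP 5.8 microM, DMSO, no enzyme.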
* hit, by the source's call; ? = inconclusive; / = no result shown; [ ] = another dose, or the depositor's remark. Unless noted, the call rests on the fitted dose curve; in most records, active means well fitted curve in the direction sought with a large enough effect; inconclusive means small, poorly fitted or top-dose-only effect, or another doubt; inactive means no such curve, though single readings can be large; an effect the other way counts as inactive or inconclusive. Potency means the concentration at half of the fitted maximal effect.

SMILES	DT40 TDP1 no CPT	DT40 TDP1 CPT	TDP1 block	ClpP mod
CCc1ccc2occ(CC(=O)NCc3ccccc3)c2c1	?	?	5%	0%
O=C(CSc1nc2ccccc2[nH]1)Nc1ccc(F)cc1	2%	-12%	4%	2%
COc1ccc(N(C)S(=O)(=O)c2cccc(C(=O)Nc3nnc(C)s3)c2)cc1	?	-27%	2%	-2%
O=C1C2C3CCCC3=C3CCCC3C2C(=O)N1c1ccc(F)cc1 (stereo not drawn)	18µM*	?	3%	-2%
O=C(OCc1ccc([N+](=O)[O-])cc1)C1CC(=O)N(Cc2ccccc2)C1 (stereo not drawn)	1%	-1%	/	/
Cc1ccc(CNS(=O)(=O)c2cc(C(=O)Nc3cccc(C(F)(F)F)c3)ccc2F)cc1	?	?	3%	1%
Cc1[nH]n(-c2ccc(Cl)cc2)c(=O)c1C=Nc1ccc(S(=O)(=O)N2CCOCC2)cc1	?	-30%	4%	-3%
O=C(OCC(=O)N1CCC(Cc2ccccc2)CC1)c1ccc(O)cc1	?	?	/	0%
COc1ccc(C(C(=O)NCc2ccc(F)cc2)N(C(=O)c2csnn2)C2CC2)cc1 (stereo not drawn)	-19%	-7%	3%[0.0935 µM]	/
O=C(COc1ccccc1)NCC(=O)N/N=C/c1ccc(Cl)cc1	3%	-15%	5%	-1%
CCc1ccc(NS(=O)(=O)c2ccc(OC)c3ncccc23)cc1	-6%	?	-2%	-3%
O=S(=O)(c1ccc2c(c1)OCCO2)N1CCN(S(=O)(=O)c2cc(F)c(F)cc2F)CC1	/	/	0%	/
C=CCN(C(=O)CCC(=O)O)C1CC(=O)N(c2ccc(OCCC)cc2)C1=O (stereo not drawn)	26µM*	23µM*	4%	-1%
CCCC(=O)NC1CCc2cc(OC)c(OC)c(OC)c2-c2ccc(OC)c(=O)cc21 (stereo not drawn)	0.016µM*	0.016µM*	/	-2%
Cc1cc(C)c(C#N)c(SCC(=O)c2cc(C)n(CCc3ccccc3)c2C)n1	18µM*	18µM*	7%	-8%
O=C(Cc1ccc(Cl)cc1)Nc1nc2ccccc2[nH]1	2.1µM*	5.2µM*	7%	-8%
C=CCn1c(O)c(C2=c3ccccc3=NC2=O)sc1=Nc1ccc(O)cc1	?	23µM*	/	1%
CCc1ccc(NC(=O)Cn2ccn(-c3ccc(C)c(C)c3)c(=O)c2=O)cc1	-17%	0%	0%	4%
Cc1nc(-c2ccc(Br)cc2)ccc1C(=O)O	0%	-4%	0%	6%
CCN(c1ccccc1)S(=O)(=O)c1ccc(Cl)c(C(=O)NC2CCN(Cc3ccccc3)CC2)c1	6.5µM*	9.2µM*	/	?
CCOc1ccc(C(=O)NCC(=O)OCc2c(F)cccc2Cl)cc1	?	?	2%	28µM*
CCOc1ccc(S(=O)(=O)c2c[nH]c3ccc(C)cc3c2=O)cc1	-5%	-15%	/	-3%
O=C(NCc1cccnc1)c1csc([C@@H]2O[C@H](CO)[C@H](O)[C@H](O)[C@H]2O)n1	-8%	5%	/	2%
O=C(N/N=C/C(Br)=C/c1ccccc1)c1cc(-c2ccco2)[nH]n1	8.2µM*	6.5µM*	6%	/
Cc1ccc2[nH]c3c(=O)n(Cc4ccncc4)cnc3c2c1	-11%	6%	2%	14µM*
SMILES	DT40 TDP1 no CPT	DT40 TDP1 CPT	TDP1 block	ClpP mod
CCCCN(C=O)c1c(CC)nc2c(OCc3ccccc3C)cccn12	?	15µM*	/	-5%
O=C(c1ccc2c(c1)N(Cc1cccc(F)c1)C(=O)c1ccccc1S2)N1CCC2(CC1)OCCO2	?	?	3%	1%
O=C1N/C(=N\N=C\c2ccccn2)SC1Cc1cccc(SC(F)F)c1 (stereo not drawn)	5.8µM*	7.3µM*	9%	0%
O=C(CCN=C1NS(=O)(=O)c2ccccc21)OCc1c(F)c(F)c(F)c(F)c1F	0%	14%	0%	-7%
COC(=O)CCC[C@H]1CC2(C[C@H](CCCO[Si](C)(C)C(C)(C)C)N1C(=O)OC(C)(C)C)OCCO2	18µM*	?	0%	0%
CC(=O)Nc1cc(-c2ccc(C(=O)N3CCOCC3)cc2)cn2c(-c3ccc(F)c(Cl)c3)cnc12	16µM*	23µM*	/	?
COCCN(C(=O)c1cc(CN2C(=O)c3ccccc3C2=O)ccc1OC)c1c(N)n(CC(C)C)c(=O)[nH]c1=O	14%	-5%	/	2%
Cc1cccc(-c2cc3nc(C)cc(NCCCn4ccnc4)n3n2)c1	23µM*	?	9%	?
NC(=O)c1ccc(NC(=O)COC(=O)/C=C/c2ccc(Br)o2)cc1	-7%	-19%	5.6µM*	-1%
CC1(C)CC2(CC(c3ccccc3)Oc3cc(O)ccc32)NC(=S)N1 (stereo not drawn)	21µM*	21µM*	3%	1%
OC1(c2cccc(C(F)(F)F)c2)CCN(c2ncnc3c2[nH]c2ccccc23)CC1	21µM*	23µM*	4%	?
C[C@@H]1CN([C@H](C)CO)C(=O)c2cc(C#Cc3ccccc3F)cnc2O[C@@H]1CN(C)S(=O)(=O)c1ccccc1F	-1%	-2%	/	-4%
COc1ccc(CCNCC(=O)Nc2c(C)cc(C)cc2C)cc1OC	-2%	-11%	/	2%
CCC(=O)NC(=S)Nc1ccc(NC(=O)COc2ccc(Cl)cc2Cl)cc1	8.2µM*	16µM*	3%	-3%
CCN(CC)S(=O)(=O)c1ccc(C)c(NC(=O)CNc2cccc(S(=O)(=O)N3CCOCC3)c2)c1	?	-4%	/	/
O=C(CN1C(=O)S/C(=C\c2ccccc2F)C1=O)Nc1ccccc1O	-9%	-21%	/	0%
O=C(NCCC1CCCCN1S(=O)(=O)c1cccs1)C(=O)Nc1ccccc1 (stereo not drawn)	23µM*	16µM*	-2%	1%
COc1cccc(-c2nc(S(=O)(=O)c3ccc(C)cc3)c(N3CCCCCC3)o2)c1	4.6µM*	23µM*	1%	-19%
COc1cccc2sc(NN)nc12	?	?	9%	/
COc1ccc(NCc2nnc(SCC(=O)Nc3nc(-c4ccccc4)cs3)n2-c2ccccc2)cc1	23µM*	4.6µM*	-3%	1%
O=C(c1cccc(F)c1)N1CCC(c2c[nH]c3ccccc23)(c2c[nH]c3ccccc23)CC1	?	?	0%	-1%
NS(=O)(=O)c1ccc(Nc2nc(-c3ccc(F)cc3)cs2)cc1	21µM*	18µM*	7%	/
CCc1nn(CC(=O)NCCC2=CCCCC2)c(=O)c2cc3cc(F)ccc3n12	0%	-6%	-1%	-13%
O=C(NCCCN1CCOCC1)c1cnn(-c2ncc3c(n2)-c2ccccc2CC3)c1C1CC1	-15%	-2%[9.04 µM]	/	/
c1ccc(Nc2nc(-c3cccs3)cs2)nc1	?	?	9%[56.1 µM]	-5%
